In PubChem BioAssay AID720551 (National Center for Advancing Translational Sciences (NCATS), 2013):
Out of some 340,000 compounds screened, about 1,300 (0.38%) were called active.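 Rule for the calls: active = maximum activity change below -70%; inconclusive = maximum activity change between -70% and -50%; inactive = maximum activity change above -50%.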 For the sample, actives were picked, then their nearest neighbours and some compounds at random.
% is set by controls: 0 for no effect and ±100 for the full control effect.

Each compound was assayed against Voltage-gated inwardly rectifying potassium channel KCNH2 (Homo sapiens) (UniProt Q12809) (assay: qHTS for Inhibitors of KCHN2 3.1: Wildtype qHTS). Conditions: U2OS, BacMam KCNH2, thallium flux FluxOr; at 1.84 µM; stronger effect = lower value.
Sequence of Voltage-gated inwardly rectifying potassium channel KCNH2 (Homo sapiens) (Q12809 whole entry, looked up): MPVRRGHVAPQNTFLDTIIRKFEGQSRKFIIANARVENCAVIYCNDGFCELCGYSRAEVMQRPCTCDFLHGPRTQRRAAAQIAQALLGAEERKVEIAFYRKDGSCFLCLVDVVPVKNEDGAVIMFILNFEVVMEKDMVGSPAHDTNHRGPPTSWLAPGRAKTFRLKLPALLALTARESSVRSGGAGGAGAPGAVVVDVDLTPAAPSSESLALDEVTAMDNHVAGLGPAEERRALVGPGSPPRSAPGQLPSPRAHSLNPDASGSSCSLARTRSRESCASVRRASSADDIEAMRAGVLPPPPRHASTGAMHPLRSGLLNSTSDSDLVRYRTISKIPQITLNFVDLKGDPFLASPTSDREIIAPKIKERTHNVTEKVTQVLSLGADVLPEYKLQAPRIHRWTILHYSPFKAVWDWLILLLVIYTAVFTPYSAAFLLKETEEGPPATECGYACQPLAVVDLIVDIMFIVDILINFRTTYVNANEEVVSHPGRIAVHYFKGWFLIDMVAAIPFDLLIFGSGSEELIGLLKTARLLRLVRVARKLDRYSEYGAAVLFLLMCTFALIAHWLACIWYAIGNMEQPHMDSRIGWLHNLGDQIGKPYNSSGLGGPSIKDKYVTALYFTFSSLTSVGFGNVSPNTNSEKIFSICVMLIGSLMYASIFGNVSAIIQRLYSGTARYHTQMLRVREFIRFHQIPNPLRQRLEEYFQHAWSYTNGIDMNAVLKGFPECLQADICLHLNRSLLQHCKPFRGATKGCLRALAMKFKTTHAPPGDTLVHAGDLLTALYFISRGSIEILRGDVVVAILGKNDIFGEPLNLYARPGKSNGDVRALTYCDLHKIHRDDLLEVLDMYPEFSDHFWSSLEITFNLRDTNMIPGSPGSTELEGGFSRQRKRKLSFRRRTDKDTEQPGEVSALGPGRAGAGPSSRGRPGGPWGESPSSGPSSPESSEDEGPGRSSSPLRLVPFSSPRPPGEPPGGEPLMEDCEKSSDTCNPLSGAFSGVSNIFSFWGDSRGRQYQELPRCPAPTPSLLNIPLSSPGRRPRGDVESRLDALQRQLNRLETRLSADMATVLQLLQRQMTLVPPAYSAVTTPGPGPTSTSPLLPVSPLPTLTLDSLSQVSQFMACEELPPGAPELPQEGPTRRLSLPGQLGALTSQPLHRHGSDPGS
Method in brief: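 U2OS cells were transduced with wild-type KCNH2 virus (2.03 x 10^8 / mL) for 4 h at room temperature, then cultured overnight at 37 C. Thallium flux was read with FluxOr dye. Rate constants were normalized to DMSO controls.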
With `O=C(COC(=O)c1ccc(F)cc1)Nc1ccc2c(c1)OCO2` the activity change was -0.371% (inactive). For `CCOCCCN(C)C1CCN(C(=O)c2oc3ccccc3c2NC(=O)COc2cccc(C)c2)CC1`, the activity change was -82.2% (active). `Cc1cc(C)c(S(=O)(=O)NCCCN2CCOCC2)cc1Br` was tested, and the activity change was 12.5% (inactive). For `CSc1ncc(C(=O)Nc2ccc(C)cc2C)c(C)n1`, the activity change was -213% (active). In the case of `COc1ccc(C(=O)NC2CC2)cc1OC1CCN(Cc2cnn(C)c2)CC1`, the activity change is reported as -9.12% (inactive). For `CCc1cc(C(=O)N(CC)CC(=O)Nc2c(F)cccc2F)sc1C`, the activity change was 1.41% (inactive). With `Cn1c(CCN2CCN(c3ccccn3)CC2)nc2cc(NS(=O)(=O)c3ccc(F)cc3)ccc21` the activity change was -20.6% (inactive). In the case of `O=C(CN1CCCCC1)Nc1ccccc1C(=O)NC1CC1`, the activity change is reported as 4.09% (inactive). With `Cc1c(NC(=O)COC(=O)/C=C/c2cccc(F)c2)c(=O)n(-c2ccccc2)n1C` the activity change was 0.394% (inactive). With `CCCC[C@@H]1CN=C(N)N1CCc1cccc(F)c1` the activity change was -2.35% (inactive). With `CN(C(=O)c1cccc(NC(=O)Cc2cccc([N+](=O)[O-])c2)c1)C1CCCCC1` the activity change was -17.3% (inactive). `COc1ccc(CN2C[C@H]3CON(C)[C@H]3C[C@H]2c2ccc(-c3cccc(F)c3)cc2)cc1` was tested, and the activity change was -20.5% (inactive). `CCCOc1cccc(C(=O)Nc2nnn(CCC)n2)c1` was tested, and the activity change was -113% (active). For `CC(=O)Nc1ccc(SCC(=O)NC(=O)c2ccc(Cl)cc2)cc1`, the activity change was 1.87% (inactive). For `O=C(NCCOc1ccccc1)N1[C@H]2CC[C@@H]1C=C(c1ccc(F)cc1OCc1ccccc1)C2`, the activity change was 2.38% (inactive). `Cc1nnc(SC(C)C(=O)c2c[nH]c3ccccc23)n1C1CC1` (stereo unspecified) was tested, and the activity change was -2.83% (inactive). `O=C1CN(C(=O)COc2c(Cl)cccc2Cl)c2ccccc2N1` was tested, and the activity change was -143% (active). For `CC1(C)CC(=O)C=C(c2ccc(COC(=O)c3cc(F)cc(F)c3)cc2)C1=O`, the activity change was -3.02% (inactive). In the case of `CCOC(=O)c1cnn2c(SC)ncnc12`, the activity change is reported as 9.2% (inactive). In the case of `COc1ccc(C(CNC(=O)CSc2ccccc2)N2CCOCC2)cc1` (stereo unspecified), the activity change is reported as -6.03% (inactive). For `C=CCNC(=O)c1sc(SC)cc1-c1ccc(Cl)cc1`, the activity change was -187% (active). `CO/N=C/c1ccc(N2CCN(C(=O)c3cccc(Cl)c3)CC2)c([N+](=O)[O-])c1` was tested, and the activity change was -11.9% (inactive). For `N#Cc1ccc(OCC(=O)Nc2nc(-c3ccccn3)cs2)cc1`, the activity change was 19.3% (inactive). With `N#Cc1ccc(CN2CCN(CC(=O)Nc3ccccc3C(=O)NC3CC3)CC2)cc1` the activity change was -89.2% (active). `CCOc1ccc(CCNC(=O)COC(=O)c2ccc(C)c(S(=O)(=O)N3CCOCC3)c2)cc1OCC` was tested, and the activity change was -0.902% (inactive). In the case of `O=S(=O)(c1cccc(C(F)(F)F)c1)N1c2ccccc2-n2cccc2C1c1cccnc1` (stereo unspecified), the activity change is reported as -12.2% (inactive). For `CC1(C)NC(=O)N(CC(=O)Nc2ccc(-c3ccccc3)cc2)C1=O`, the activity change was -12.6% (inactive). In the case of `O=C(COC(=O)CSc1ccccc1)Nc1ccc(F)cc1F`, the activity change is reported as -4.38% (inactive). In the case of `C[C@H](CO)N1C[C@H](C)[C@@H](CN(C)C(=O)c2cnccn2)Oc2ncc(Br)cc2C1=O`, the activity change is reported as -7.83% (inactive). In the case of `CC(C)CC(=O)NC(=S)NCc1ccccc1`, the activity change is reported as -84.2% (active). With `Cc1nn(-c2ccccc2)c2c1C(=O)NC(=O)C(C)(C)C2` the activity change was -0.0713% (inactive). In the case of `COc1ccc(C[C@H]2CN3C(=NC[C@H]3C)N2CCNC(=O)CCC2CCCCC2)cc1`, the activity change is reported as -97.2% (active). With `Cc1cc(C)c2cc(C#N)c(N3CCNCC3)nc2c1` the activity change was 31.7% (inactive). For `COc1ccc(C=C2CCC3C(CCCC34OCCO4)C2=O)cc1` (stereo unspecified), the activity change was 7.34% (inactive). In the case of `CN(C)/C=C(/C(=O)c1ccccc1Cl)S(C)(=O)=O`, the activity change is reported as -134% (active). For `CCOC(=O)C1CCN(C(=O)Nc2cccc(OC)c2)CC1`, the activity change was -8.37% (inactive). With `CCC(c1nnnn1Cc1ccco1)N(CCc1ccccc1)Cc1cc2cccc(C)c2[nH]c1=O` (stereo unspecified) the activity change was -261% (active). In the case of `CC1CCc2[nH]c3ccc(C(=O)N(C)CC(=O)Nc4cccc(F)c4)cc3c2C1` (stereo unspecified), the activity change is reported as 2.89% (inactive). `CCOc1ccc(C2c3[nH]c4ccccc4c3CCN2Cc2cccn2-c2ncccn2)cc1` (stereo unspecified) was tested, and the activity change was -74.4% (active). For `CN(C)/C=C(/C(=O)c1ccc(Cl)cc1)S(=O)(=O)c1ccccc1`, the activity change was 0.0109% (inactive). With `Cc1ccc(-c2ccc(CN3C(C(C)C)C(=O)N(Cc4cn(CCC5OCCO5)nn4)CCS3(=O)=O)cc2)cc1` (stereo unspecified) the activity change was -23.7% (inactive). For `CCc1cccc(CC)c1N1C(=O)CC(Sc2ccccc2N)C1=O` (stereo unspecified), the activity change was -0.824% (inactive). With `O=Nc1c(O)cc(O)c2ccccc12` the activity change was -0.133% (inactive). With `CNC(=O)NC(=O)C(C)N1CCN(C/C=C/c2ccccc2)CC1` (stereo unspecified) the activity change was 16.2% (inactive). For `COC(=O)N(C)C[C@@H]1OCc2cnnn2CCCC(=O)N([C@@H](C)CO)C[C@@H]1C`, the activity change was 1.19% (inactive). With `CCN1CCN(CC(=O)Nc2sc3c(c2C#N)CCC3)CC1` the activity change was 5.2% (inactive). With `CCCn1nnc(NC(=O)COc2ccc(CC)cc2)n1` the activity change was 4.88% (inactive). With `CCC(c1nnnn1C1CCCC1)N(Cc1cccs1)Cc1cc2cccc(C)c2[nH]c1=O` (stereo unspecified) the activity change was -3.98% (inactive). `Cc1cc(C)c[n+](-c2nc3ccccc3nc2[N-]S(=O)(=O)c2cccs2)c1` was tested, and the activity change was -111% (active). With `COc1ccc(NC(=O)CCCOc2ccc(C(C)=O)cc2)cc1S(=O)(=O)N1CCCCC1` the activity change was -1.81% (inactive). With `COc1ccc(C(=O)NCCn2nc(C)cc2C)cc1OC1CCN(C(C)=O)CC1` the activity change was 3.09% (inactive). With `CC(C)CC(=O)NC(=S)Nc1cc(C(=O)O)ccc1Cl` the activity change was -19.3% (inactive). With `COc1ccc(NC(=O)CSc2nnnn2-c2cccc(OC)c2)cc1` the activity change was 52.5% (inactive). In the case of `O=C(NCc1ccco1)c1sc2cccc(F)c2c1Cl`, the activity change is reported as -25.2% (inactive). With `Cc1ccc(S(=O)(=O)N(C)C)cc1NC(=O)/C=C/c1cccs1` the activity change was -0.908% (inactive). For `CCOC(=O)C1CCCN(Cc2nc(N)nc(Nc3ccc(C)cc3)n2)C1` (stereo unspecified), the activity change was 27.8% (inactive).
